TDP43 rescue: inhibitors of TDP-43 toxicity in yeast | 410,000 tested, 1.8% active | Potency, µM (series often up to 46.1 µM), hits mostly activators | TDP-43 expressing yeast growth rescue, BacTiter-Glo, 24 h | AID 652104; also: nearly all actives have a fitted effect of over 50% in size
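Growth rescue of TDP-43-toxic yeast measured as ATP luminescence (BacTiter-Glo). Cells grown to mid-log in raffinose, induced in galactose at OD600=0.02, exposed to compound 24 hr at 30 deg C.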
Abeta yeast res: compounds reversing amyloid beta toxicity in yeast; yeast expressing A-beta42, growth rescue, OD600, 48 h; response scale: 0% DMSO, 100% iron-clioquinol control; Potency, µM (titrated, usually from 46.1 µM), most hits filed as activators; 410,000 tested, 0.063% active; AID 1347071; also: nearly all actives have a fitted effect of over 55% in size
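Yeast growth medium received pinned compounds, then yeast cells expressing toxic A-beta were added; plates incubated at 30 C for 48 hr. Growth read as absorbance at 600 nm, normalized to DMSO and equimolar FeCl3 plus clioquinol controls.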
CCT chaperon mod: cytosolic chaperonin activity modulation; AID 651819; 360,000 tested, 0.3% active; activity change, % (test concentration not listed), hits read low; purified chaperonin ATPase assay, HTRF ADP detection, 30 min; in the data active = activity change below about -30%
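First, chaperonin was dispensed at 40 nM or 20 nM final depending on batch activity. Next, compounds were pinned at 76 uM and ATP added at 10 uM. After 30 min at 37 °C, ADP detection reagents ran 30 min at ambient temperature.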
aSyn yeast inh: inhibitors of alpha-synuclein toxicity in yeast. Potency, µM (titrated, usually from 46.1 µM), most hits filed as activators. Yeast expressing alpha-synuclein, growth rescue, BacTiter-Glo, 24 h. AID 652106. 370,000 tested, 0.14% active; also: nearly all actives have a fitted effect of over 65% in size
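Rescue of yeast growth: cells expressing toxic alpha-synuclein, induced in galactose at OD600 0.02, incubated with compound 24 h at 30 C. ATP luminescence quantified growth; inhibitors of toxicity appear as activators.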
Mm-Cpn inhibitor: inhibitors of Methanococcus maripaludis chaperonin TRiC (MmCpn); purified Mm-Cpn ATPase, ADP Transcreener TR-FRET; 330,000 tested, 0.031% active; Potency, µM (top dose mostly 76.9 µM), hits mostly inhibitors; also: nearly all actives have a fitted effect of over 80% in size
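25 nM Mm-CPN + cpd, 10 min 37°C; + 10 uM ATP, 30 min 37°C; buffer 30 mM Tris pH 7.4, 100 mM KCl, 5 mM MgCl2, 1 mM DTT; Transcreener ADP HTRF detection 30 min RT.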
FUS suppressor: FUS proteinopathy suppression in yeast; S. cerevisiae FUS-expressing, growth rescue, OD600, 24 h; Potency, µM (titrated, usually from 76.6 µM), most hits filed as activators; 390,000 tested, 0.24% active; also: nearly all actives have a fitted effect of over 55% in size
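Restored growth of FUS-toxic S. cerevisiae, read as 600 nm absorbance after 24 h at 30C in galactose medium (starting OD 0.005). Controls CP55940 and DMSO.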
A number is an active result; i = inactive; ? = inconclusive; nt = no result shown; [ ] = remark or other dose. Rows were chosen to be rich in hits. Some 2.3% of all compounds tested hit in one or more screens of this group. Unless noted, calls follow the shape of the dose curve; as a rule, active = well fitted curve in the direction sought with a large enough effect; inconclusive = small, poorly fitted or top-dose-only effect, or another doubt; inactive = no such curve, though single readings can be large; an effect the other way counts as inactive or inconclusive.

SMILES	TDP43 rescue	Abeta yeast res	CCT chaperon mod	aSyn yeast inh	Mm-Cpn inhibitor	FUS suppressor
Cc1ccc(S(=O)(=O)Nc2cccnc2Oc2ccc(Cl)cc2)cc1	20µM	i	i	i	i	i
O=C(Nc1nnc(-c2cccnc2)o1)c1ccccc1Cl	i	i	i	i	i	i
COc1ccc(/C=C/C(=O)c2ccc(C)c([N+](=O)[O-])c2)cc1O	22.4µM	i	i	i	i	nt
O=C(c1ccccc1Cl)c1c(O)c2ccccc2oc1=O	i	i	i	i	nt	i
CCCN(CC(=O)Nc1ccccc1OC)C(=O)c1ccc(COc2ccccc2)o1	11µM	i	i	i	i	?
O=CC(=O)c1ccc(Br)cc1	nt	nt	nt	i	nt	nt
O=C(N[C@@H]1CC[C@H]2SC[C@H](C(=O)O)N2C1=O)OCC1c2ccccc2-c2ccccc21	nt	nt	nt	nt	nt	i
CC(C)(C)NC(=S)N1CCC(C(=O)c2ccc(F)cc2)CC1	i	i	i	i	i	i
CCc1ccc(S(=O)(=O)NCCc2csc3nc(-c4ccccc4)nn23)s1	22µM	i	nt	nt	nt	i
N#Cc1ccc(-c2csc(N3CCC(C(N)=O)CC3)n2)cc1	nt	nt	nt	nt	i	nt
COc1ccc(OC)c(NC(=O)CSC2=Nc3ccccc3C3=NC(CC(=O)NCc4ccco4)C(=O)N23)c1 (stereo not given)	i	i	nt	nt	nt	i
CCOC(=O)c1c(CN2CCOCC2)n(-c2ccccc2)c2cc(Br)c(O)cc12	i	i	i	nt	i	i
Oc1ccccc1-c1cc(-c2ccco2)[nH]n1	i	i	i	i	i	i
Oc1ccc(Br)cc1/C=N/Nc1ncc(-c2ccccc2)cn1	i	i	i	i	i	i
CCOc1ccc(Cl)cc1-c1cc(C(=O)NCC2CCCCC2)[nH]n1	14µM	i	i	i	nt	i
NC(=O)c1ccc(-c2ccc(Br)cc2)o1	12.6µM	i	i	i	?	i
O=C(O[C@H]1CC[C@@]23CCCN2C(=O)CCC[C@H]3C1)N1CCCC1	nt	nt	nt	nt	nt	i
Cc1cccc2sc(NNC(=O)C3COc4ccccc4O3)nc12 (stereo not given)	?	i	i	i	i	i
Cc1cccc(C(=O)NC(=S)NNC(=O)c2ccccc2Cl)c1	i	?	i	10µM	i	nt
C=CCOc1ccc(/C=C/C(=O)OCC(=O)NCCc2ccccc2)cc1	25µM	i	i	i	i	i
CCOC(=O)CC(NC(=O)CCc1c(C)nc2cc(-c3ccccc3)nn2c1C)c1ccc(C)cc1 (stereo not given)	?	i	nt	nt	nt	?
COc1ccc(NC(=O)c2csc3c2CCCCC3)cc1	i	i	nt	nt	nt	i
O=C(COC(=O)/C=C/c1ccco1)NCc1ccc(Cl)cc1	10µM	i	i	i	i	i
CC1CCN(c2ncnc3c2cnn3-c2ccccc2)CC1	?	i	i	i	i	i
CC(O/N=C(\N)c1ccccc1)C(=O)Nc1cccc(C(F)(F)F)c1 (stereo not given)	13µM	i	i	i	i	i
SMILES	TDP43 rescue	Abeta yeast res	CCT chaperon mod	aSyn yeast inh	Mm-Cpn inhibitor	FUS suppressor
CCCOc1ccc(NC(=O)CC2C(=O)OCC3CCCCN32)cc1 (stereo not given)	35µM	i	i	i	i	i
Cc1ccc(Cl)cc1N(C)C(=O)c1sc2nc3n(c(=O)c2c1C)CCCC3	20µM	i	nt	nt	nt	i
COc1ccc(C2=C(c3ccccc3)OC(OC)c3cc(F)ccc32)cn1 (stereo not given)	16µM	?	i	?	nt	i
Cc1cccc(NS(=O)(=O)c2c(C)nc3scc(C)n3c2=O)c1	15.8µM	i	i	?	i	i
O=C(C(=O)N1CCC(Cc2ccccc2)CC1)c1cccc(Br)c1	i	i	nt	i	nt	i
CCOc1ccc(Nc2nc3ccccc3n3c(CC)nnc23)cc1	25µM	i	nt	nt	nt	i
O=C(Nc1cccc(F)c1)OCCN1CCCC12CCC(c1ccccc1)CC2 (stereo not given)	nt	nt	nt	nt	nt	i
Cc1ccc(Cl)cc1N1CCN(C(=O)c2ccc(CS(=O)(=O)c3ccc(Br)cc3)o2)CC1	i	i	nt	nt	nt	22.4µM
Cc1cccc(-n2ccnc2SCC(=O)Nc2ccc3c(c2)OCO3)c1	20µM	i	nt	i	nt	i
COc1ccc(NC(=O)c2sccc2-n2cccc2)cc1	13µM	i	i	i	i	i
O=C(COc1ccc(Cl)cc1)Nc1ccc2[nH]ncc2c1	2.8µM	i	i	i	i	i
